Screens: PubChem, National Center for Advancing Translational Sciences (NCATS)
Rows were chosen to be rich in hits. Some 7.9% of all compounds tested hit in one or more screens of this group.
HCMV antiviral = inhibitors of human cytomegalovirus; HFF cells, HCMV-luciferase reporter, 72 h; hits give low values; activity change, negative = inhibition, % at 57.5 µM; hit rate 4.5% among 410,000; AID 1259415; in the data active = activity change below about -60%; inconclusive = no clear call, values can overlap the other calls; inactive = above about -39%
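Steps: HFFs plated, 16 h 37C; compounds added; HCMV-luciferase added to MOI 1 PFU/cell; 72 h 37C; OneGlo reagent, 5 min room temperature; luminescence read, normalized to controls.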
Marburg entry inh = inhibitors of Marburg virus binding or cell entry; Marburg virus pseudotyped entry inhibition, cell reporter; hit rate 1.8% among 300,000; Potency, µM (highest dose often 37.8 µM), inactives show top-dose activity change, negative = inhibition, usual class: inhibitors; AID 540276; calls by dose curve; tested in HEK293 cells; also: potency is read from the fitted curve at half-maximal effect
LASV entry inh = Lassa virus entry inhibition; hit rate 1.2% among 300,000; Lassa virus pseudotype entry inhibition, cell reporter; Potency, µM (top dose mostly 37.9 µM), for the others: at the top dose activity change, negative = inhibition, usual class: inhibitors; calls by dose curve; tested in HEK293 cells; also: potency is read from the fitted curve at half-maximal effect; nearly all actives have a fitted effect of over 50% in size
FMDV inh = blocks foot and mouth disease virus; Potency, µM (titrated, usually from 57.9 µM), without a hit: at the highest dose activity change, negative = inhibition, usual class: inhibitors; FMDV antiviral cell-based qHTS; hit rate 1.2% among 410,000; calls by dose curve; tested in HEK293T cells; also: read-out not given here; potency is read from the fitted curve at half-maximal effect; nearly all actives have a fitted effect of over 45% in size
HCV inh = inhibitors of hepatitis C virus infection | Potency, µM (highest dose often 41.8 µM), for inactives: top-dose activity change, negative = inhibition, hits mostly inhibitors | Huh7.5.1 HCVcc-Cre infection, luciferase reporter, 44 h | hit rate 3.4% among 340,000 | AID 651820; active = well fitted inhibition curve with a large enough effect; inconclusive = small, poorly fitted or top-dose-only effect, or another doubt; inactive = no such curve, though single readings can be large or run the other way; also: potency is read from the fitted curve at half-maximal effect
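Seed cells (1,000/well) for 4 h; treat with compound and infect with HCVcc-Cre, moi about 0.5. Incubate 44 h, then detect luciferase activity.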
* = called active by the depositor; ? = inconclusive; / = not tested or not shown; [ ] = another dose, or the depositor's remark. % is scaled to controls: 0 for no effect and ±100 for the full control effect.

SMILES	HCMV antiviral	Marburg entry inh	LASV entry inh	FMDV inh	HCV inh
N=c1n(CCO)c2ccccc2n1Cc1ccccc1F	-13	?	-20%[46.1 µM]	-3%	/
COc1cccc(CNC(=O)C(NS(=O)(=O)c2cccs2)C(C)C)c1 (stereo not given)	?	-13%[46.1 µM]	2%[46.1 µM]	-18%	/
COc1ccc(-c2nnc3sc(COc4ccccc4)nn23)cc1	6	16%	-6%	15%	-13%
CCCC(O)(CCC)C(=O)NN(C(=O)CCl)c1ccccc1	-81*	?	?	?	?
COc1ccc(NS(=O)(=O)c2cc(NC(=O)c3cnc(C)cn3)ccc2N2CCCCC2)cc1	-74*	?	?	71%	?
Cc1ccccc1NC(=O)Cn1c(=O)n(Cc2ccc3c(c2)OCO3)c(=O)c2oc3ccccc3c21	-16	/	5%[46.1 µM]	20%	/
CCC(=NCc1ccc2c(c1)OCO2)c1c(O)n(C)c(=O)n(C)c1=O	-66*	?	?	?	?
CC(C)c1ccccc1NC(=O)COC(=O)c1c2c(nc3ccccc13)CCN(Cc1ccccc1)C2	-6	?	?	0%	?
O=C(/C=C/c1ccccc1)c1ccc2ccccc2c1	32	?	?	-9%	-6%
CC(=O)CSc1nc(-c2ccccc2)[nH]c1S(=O)(=O)c1ccc(C)cc1	-11	0%[46.1 µM]	?	33%	/
Cc1ccc(S(=O)(=O)c2c(C)nn(C(C)(C)C)c2OC(=O)c2ccco2)cc1	33	?	11µM*	13µM*	-4%
Nc1cc(Cl)nc(N/N=C/c2c(O)ccc3ccccc23)n1	-71*	?	?	-9%	?
Cn1c(COc2ccccc2)nnc1SCCN1CCOCC1	24	-8%	0%	1%	15%
COc1ccccc1CNC(=O)c1cc2sccc2n1Cc1ccc(Cl)cc1	-16	-17%[46.1 µM]	14%[46.1 µM]	-16%	/
CC(=O)Oc1cc2c(C(=O)NCc3ccncc3)c(C)oc2c2ccccc12	6	/	/	-6%	11µM*
COc1ccc(-n2ncc3c(N4CCN(c5cccc(C)c5C)CC4)ncnc32)cc1	-22	/	/	?	-1%
COc1cccc(-c2csc(N3CCN(C(=O)Nc4ccc(F)cc4)CC3)n2)c1	?	?	4%	?	7.9µM*
COc1ccc(-c2[nH]c(-c3cccc(OC)c3)nc2SCC(=O)NCc2ccco2)cc1	6	3%	/	-1%	11µM*
Cn1c(CN2CCOCC2)nc2cc(NC(=O)c3ccc(F)cc3)ccc21	-75*	-21%	-5%	/	?
COc1ccc([C@@H]2[C@@H]3C(=O)N(C(C)(C)C)C(=O)[C@@H]3[C@]3(C)C(=O)N(c4ccccc4)C(=O)N23)cc1	22	/	/	0%	21%
Cc1ccccc1NC(=O)c1cccc(S(=O)(=O)N2CCCCC2)c1	1	-13%[46.1 µM]	-6%	8%	0%
COc1ccc2ncc3c(-c4ccc(C)c(C)c4)nn(CC(=O)Nc4ccccc4)c3c2c1	-92*	/	-16%[46.1 µM]	9%	/
C=CCNc1nc(NCc2ccc(NC(C)=O)cc2)c2sc(-c3ccccc3)cc2n1	20	/	/	45%	/
N#CC1=C(N)Oc2n[nH]c(-c3ccc(F)cc3)c2C1c1cccnc1 (stereo not given)	-19	7%	18%	-20%	17%
COc1ccc(N(C(=O)c2ccccc2C)S(=O)(=O)c2ccc3c(c2)n(C)c(=O)n3C)cc1	1	?	-8%[46.1 µM]	-19%	/
SMILES	HCMV antiviral	Marburg entry inh	LASV entry inh	FMDV inh	HCV inh
Cc1c(C(=O)Nc2ccccc2)sc2nc(-c3cc4cc(Cl)ccc4oc3=O)[nH]c(=O)c12	10	/	17%[46.1 µM]	-15%	/
NC1=NC(=O)C(Cc2cc(Cl)ccc2Cl)S1 (stereo not given)	-13	8%	-1%	-2%	11%
CCOc1ccc(OCc2cccc(C(=O)N3CCCCCC3)c2)cc1	-4	?	3.5µM*	-72%	-34%
Cc1ccc(NC(=O)/C=C\C(=O)N(c2ccc(C(C)C)cc2)C(C(=O)NCc2ccco2)c2ccc(Cl)cc2)cc1 (stereo not given)	-76*	/	?	-20%	/
Oc1ccc(CCNc2ncnc3ccc(Cl)cc23)cc1	-98*	/	/	10µM*	3.2µM*
O=C(NCc1ccccc1)[C@H]1[C@H](CO)[C@H]2Cn3c(cccc3=O)[C@H]2N1Cc1ccccc1F	-5	/	/	/	/
Fc1ccc(-c2nn(-c3ccc(Cl)cc3)c3c2cnc2ccc(F)cc23)cc1	8	/	3%[46.1 µM]	-11%	/
COc1nnc(-c2ccc(N3CCCCC3)c(NC(=O)c3ccccc3Cl)c2)c2ccccc12	-99*	?	?	?	/
Cc1cnc(C(=O)Nc2ccc(C)c(S(=O)(=O)N3CCCCC3)c2)cn1	0	?	4%	-2%	10%
Cc1ccc(C(=O)Nc2cccc(-c3nc(CNC(=O)c4ccc5ccccc5n4)c(C)o3)c2)s1	/	/	/	25%	/
CCc1c(C)nc2ncnn2c1N1CCCC(C(=O)NCCc2ccccc2)C1 (stereo not given)	-23	-23%	2%	-6%	-26%
C/C(=C\c1cccs1)C(=O)c1c(C)cc(C)[nH]c1=O	-12	/	/	44%	11%
Cc1nnc(SC(=O)N2c3ccccc3Sc3ccccc32)s1	?	?	21µM*	/	?
COc1ccc(CN(CCNC(=O)CCCCC(=O)NCCN(Cc2ccc(OC)cc2)C(C)C)C(C)C)cc1	?	/	/	-13%	11µM*
Clc1cccc(-c2cccc3nccn23)c1Cl	-79*	/	/	-27%	/
Cc1cccc(/C=N/n2c(C3CCCCC3)n[nH]c2=S)c1	/	/	/	-10%	-7%
COc1ccc2c(C#N)c3ccccn3c2c1	?	/	/	20%	3.2µM*
CN(c1ccccc1)S(=O)(=O)c1ccc(NC(=O)c2ccccc2)cc1	-39	-23%	?	?	?
Cc1ccccc1C(=O)Nc1nnc2n1CCS2	48	/	-3%[46.1 µM]	74%	/
O=C(CNc1cccc2ccccc12)N/N=C/c1cccc(Oc2ccccc2)c1	-61*	-32%	-15%	-2%	-5%
Cc1cc2c(cc1S(=O)(=O)Nc1cccc(C(F)(F)F)c1)OCCN2C	37	/	?	47%	/
Cn1c(=O)c2c(nc(CN3CCN(c4ccc(F)cc4)CC3)n2Cc2ccccc2F)n(C)c1=O	13	16µM*	-24%	2%	?
O=C(c1cccc(S(=O)(=O)N2CCc3ccccc32)c1)N1CCN(c2ccccn2)CC1	-78*	?	?	?	?
CC1=C(C(=O)Nc2c(C)cc(C)cc2C)C2(CCN(C(C)C)CC2)OC1=O	10	/	23%[46.1 µM]	-18%	/
